Mot1-301 SUMO = yeast Mot1-301 growth rescue at high temperature, primary screen, SUMOylation pathway inhibitor project, S. cerevisiae, ATP luminescence, 38.5C | 320,000 compounds, 1% hits | growth rescue, % at 18.8 µM | S. cerevisiae Mot1-301 growth rescue; percent above DMSO median, 100 means doubled;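 active = every valid replicate shows activation above 250% relative to neutral control wells; inactive = the rest, any valid replicate at or below 250%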
HIF activator = HIF pathway transcriptional activators, primary screen, cell-based, U2OS HRE-luciferase, luminescence; activation, % at 7.5 µM (by protocol); 300,000 compounds, 0.32% hits; U2OS HRE-luciferase reporter; normalized: DMSO 0%, desferrioxamine 100%; AID 1910, 2009;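 active = mean activation of at least 10% of the iron chelator positive control signal, with at least half of replicates also reaching 10%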
AI-2 QS modul = Vibrio harveyi AI-2 quorum sensing modulators, primary screen, JMH597 strain, luminescence/OD600 ratio; activity change, % at 7.5 µM; 300,000 compounds, 0.4% hits; Vibrio harveyi JMH597 AI-2 luminescence/OD600 ratio, 9 h; active compounds read low; strain lacks LuxN and CqsS sensors; 0 = neutral-control median; AID 2094, 2009; in the data active = activity change below about -75%, passing the limit was not always enough;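 note: luminescence divided by OD600 gain over 9 h not by final OD600 alone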
ALR H2O2 inh = inhibitors of human ALR sulfhydryl oxidase, primary screen, biochemical, H2O2 detection, HRP-luminol luminescence, single point; inhibition, % (no concentration beside the values); FAD-linked sulfhydryl oxidase ALR (Homo sapiens), P55789; purified ALR, DTT oxidation; 290,000 compounds, 3.8% hits;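 active = mean replicate inhibition above about 79%, with every replicate also reaching it, limit read from the data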
Target sequence (P55789 whole entry, looked up): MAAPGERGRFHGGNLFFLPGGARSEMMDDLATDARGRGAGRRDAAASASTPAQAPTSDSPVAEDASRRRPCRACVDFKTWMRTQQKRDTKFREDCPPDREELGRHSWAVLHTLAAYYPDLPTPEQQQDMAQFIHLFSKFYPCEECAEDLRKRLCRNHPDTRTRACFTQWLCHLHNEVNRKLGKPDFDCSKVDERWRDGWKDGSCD
A number is an active result; 0 = inactive; ? = inconclusive; - = no result shown. Compounds with a hit are over-represented: about 4.8% of the library has one in this group of screens.

SMILES	Mot1-301 SUMO	HIF activator	AI-2 QS modul	ALR H2O2 inh
COc1ccc(N2CCN(C(=O)CSc3nnnn3C3CC3)CC2)cc1	0	-	-	86.6
CCOC(=O)c1ccc(N2C(=O)CC(Nc3ccc(O)cc3)C2=O)cc1 (stereo unspecified)	0	0	0	97
O=[N+]([O-])c1ccc(N=Nc2ncc[nH]2)cc1	0	0	0	0
CCOC(=O)c1ccc(NS(=O)(=O)c2c(N)n(C)c(=O)n(C)c2=O)cc1	0	0	0	0
CNC(=O)c1cc2cc(OC)ccc2oc1=O	0	0	0	0
COc1ccc(-n2nc3c(c2NC(=O)CCCl)CSC3)cc1	0	0	0	0
CCN(CC)S(=O)(=O)c1cccc(-c2n[nH]c(=S)n2/N=C/c2ccc(OC(F)F)cc2)c1	0	0	0	98
CCCC(C)c1nnc(NC(=O)CN2C(=O)c3ccccc3C2=O)s1 (stereo unspecified)	-	0	-88	0
COc1ccc(CCNC(=O)c2ccc([N+](=O)[O-])cc2Cl)cc1OC	0	0	0	0
O=C(c1cccs1)N1CCN=C1SCc1cccnc1	-	0	0	99
CCN=c1scc(C)n1/N=C/c1cc(Br)c(O)c(Br)c1	0	0	0	0
CC(=O)Oc1ccc2c(=O)c(Oc3ccccc3)coc2c1OC(C)=O	0	0	0	99
CCN1CCN(CC(=O)Nc2ccc(C)cc2C)C(=O)C1=O	0	0	0	0
C/C(=N\Nc1ccc([N+](=O)[O-])cc1)c1ccco1	0	0	0	0
Cc1nnsc1Sc1ccccn1	0	0	0	0
COc1ccc(C(C(=O)NC(C)(C)C)N(Cc2cccnc2)C(=O)CCC(=O)Nc2cc(C)on2)cc1 (stereo unspecified)	0	0	0	-
COc1ccccc1OCC(=O)N/N=C/C=C/c1ccc([N+](=O)[O-])o1	0	0	-93.8	-
Nc1c(Cl)ncnc1NCc1cccnc1	0	0	0	0
COc1ccccc1C1NC(c2ccccc2OC)C(C)C(=O)C1C (stereo unspecified)	-	0	0	-
O=C1Nc2ccc(Cl)cc2/C1=C/C1CC=CCC1 (stereo unspecified)	0	394	0	0
CN(C)c1ccc(NC(=O)CN2CCN(S(=O)(=O)c3cc(Cl)ccc3Cl)CC2)cc1	0	0	0	99
CC(=O)C1=C(O)C(=O)N(c2ccc(O)cc2)C1c1ccc(C)cc1 (stereo unspecified)	0	0	0	99
Cc1ccccc1Nc1c(-c2cccnc2)nc2ccccn12	0	0	0	0
O=C(CSCc1cccc(Br)c1)NC1CC1	0	0	0	98
CC(=O)Nc1ccc(N=NN2CCOCC2)cc1	0	0	-88	0
SMILES	Mot1-301 SUMO	HIF activator	AI-2 QS modul	ALR H2O2 inh
CSc1ncccc1C(=O)Nc1cccc(S(=O)(=O)N(C)c2ccccc2)c1	0	-	-	-
CCCCC(=O)NNC(=O)N1c2ccccc2Sc2ccccc21	0	0	0	99
COc1ccc(NCc2ccc(OC)c(Cn3ccnc3)c2)c(OC)c1	0	0	0	99
Cc1cc(C(=O)NNc2cc(Cl)ccc2Cl)no1	0	0	0	-
Cc1cccc(C(=O)Nc2ccc(O)cc2)c1	0	0	0	98.9
COc1cccc(Nc2nc(Nc3ccc(Cl)c(C(=O)O)c3)nc(C)c2[N+](=O)[O-])c1	0	-	-	0
N#CCC(=O)Nc1ccc(C(=O)OCC(=O)NCc2ccc3c(c2)OCO3)cc1	0	-	-	98.8
CCCCCCC(=O)N/N=C/c1ccco1	0	0	0	97.3
O=C(CN1C(=O)NC2(CCc3ccccc32)C1=O)NCC(=O)Nc1ccc(F)cc1 (stereo unspecified)	0	-	-	0
COc1ccc(CCNc2ncnc3c2nnn3Cc2ccccc2)cc1OC	0	0	0	-
CCOC(=O)C(=NC(C)CC)NNc1ccc(Br)cc1 (stereo unspecified)	0	0	0	98.9
O=C(CSc1ccccc1C(=O)N1CCN(c2ccccc2)CC1)N1CCCC1	0	-	-	98.4
Cc1csc(NC(=O)CSc2nccn2C)n1	0	0	0	96
O=C(NCCCO)C(=O)Nc1cc2c3c(c1)CCN3C(=O)CC2	0	0	0	0
COc1ccc(N2CCN(C(=O)Cc3ccc(Cl)cc3)CC2)cc1	0	0	0	0
COc1ccccc1N1CCN(C(=O)C2CCCN(S(=O)(=O)c3ccc4c(c3)oc(=O)n4C)C2)CC1 (stereo unspecified)	0	0	0	0
Cc1ccc(/C=N/Nc2cccc(C(=O)O)c2)s1	0	0	0	98
c1ccc(-c2cc3c(N4CCOCC4)ncnc3s2)cc1	0	0	0	97
Cc1ccccc1C(=O)N/N=C/c1ccc([N+](=O)[O-])s1	0	0	-76	0
CN(C)c1ccc(/C=N/NC(=O)c2cccc(N3CCCC3=O)c2)cc1	0	0	0	87
Nn1c(SCC(=O)NC2CCCCC2)nnc1-c1ccccc1F	0	-	-	0
CC(=O)Nc1ccccc1NC(=O)c1cccc2ccccc12	0	0	0	-
C=C(c1ccc(O)cc1)c1ccc(O)cc1	0	0	0	98
CC(OC(=O)c1cccc(-n2cnnn2)c1)C(=O)Nc1cccc(Cl)c1 (stereo unspecified)	0	0	0	0
C[C@H]1[C@H](C)CC[C@]2(C(=O)O)CC[C@]3(C)C(=CC[C@@H]4[C@@]5(C)CC[C@H](O)C(C)(C)[C@@H]5CC[C@]43C)[C@H]12	0	0	0	0
SMILES	Mot1-301 SUMO	HIF activator	AI-2 QS modul	ALR H2O2 inh
COc1ccc(N2CCN(C(c3cccs3)C(C)NC(=O)C(=O)N3CCCC3)CC2)cc1 (stereo unspecified)	0	0	0	98
Cc1ccc(CN2C3=NCCN3c3ccccc32)cc1	0	0	0	-
CCN(C(=O)COC(=O)CCc1ccccc1)c1ccccc1	0	0	0	0
COCCN=c1scc(-c2cccs2)n1/N=C/c1ccc(O)c(O)c1O	0	0	0	99.0
CCOC(=O)N1CCN(C(=O)Cc2ccc(Cl)cc2)CC1	0	0	0	96.1
CC1(C)Oc2ccc3ccc(=O)oc3c2C[C@H]1O	0	0	0	0
Cc1cc(=O)[nH]c(SCC(=O)Nc2ccc(F)c([N+](=O)[O-])c2)n1	0	0	0	97.9
COC(=O)c1cc(NC(=O)CSc2nc(C)cc(=O)[nH]2)cc(C(=O)OC)c1	0	0	0	0
CCCc1ccc(Oc2cn[nH]c2-c2ccc(O)cc2O)cc1	0	0	?	0
CN1CCCCCC1C(=O)N1CCC(N2CCC(C(=O)N3CCOCC3)CC2)CC1 (stereo unspecified)	270	0	0	0
Cc1nc2c3ccccc3nc(NNC(=O)CCC(=O)NCCN3CCN(c4ccccc4)CC3)n2n1	0	0	0	98.4
CN(C)CCN[C@H]1CCC2C3CC=C4C[C@@H](O)CC[C@]4(C)C3CC[C@@]21C (stereo partly specified)	0	-	-	0
CC(C)NC(=O)C(=O)NCc1ccccn1	0	0	0	0
